From PubChem BioAssay
The source made the active and inactive calls.

Experiments:
[1] = tested on: Human papillomavirus type 1a protein E7 (residues 44-93); assay: HPV1a E7 fragment binders on microarrays, primary screen, biochemical, small-molecule microarray, residues 44-93, 635 nm fluorescence (AID 1108); settings: small-molecule microarray binding, fluorescence 635 nm; higher = more signal;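 note: E7 fragment applied at 1 µg/mL in TBST for 1 h at 4 C; score combines spot fluorescence with its signal to noise ratio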
[2] = modulators of HCV replicon luciferase signal, primary screen, HCV replication inhibitor project, Huh7 cells, luciferase reporter (AID 1109); settings: 48 h, higher = more signal;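 note: huh7 hepatoma cells harbouring a luciferase neomycin HCV replicon reporter; luciferase luminescence as measure of HCV replicon replication; test concentration not given here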
[3] = target: Left-right determination factor 2 (Homo sapiens) (UniProt O00292); assay: LEFTY2 binders on small-molecule microarrays, primary screen, biochemical, small-molecule microarray, 635 nm fluorescence scan (AID 1110); settings: LEFTY2 binding, higher = more signal
[4] = target: Calmodulin-1 (Homo sapiens) (UniProt P0DP23); assay: CALM1 binders on microarrays, EGTA buffer, profiling panel, biochemical, small-molecule microarray, Cy5-labelled CALM1 (AID 1111); settings: Cy5-CALM1 binding fluorescence, higher = more signal;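 note: labelled calmodulin applied in Tris saline Tween buffer holding calcium plus EGTA and DTT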
[5] = target: Calmodulin-1 (Homo sapiens) (UniProt P0DP23); assay: calcium-bound CALM1 binders on microarrays, profiling panel, artefact control for SMM control-protein annotation, biochemical, small-molecule microarray, Cy5-labelled CALM1, plus calcium (AID 1112); settings: Cy5-CALM1 binding fluorescence, higher = more signal;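 note: score merges spot fluorescence with signal to noise from triplicate slides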
[6] = small-molecule microarray binders of probe aWnt5a, primary screen, biochemical, biotinylated probe, 635/667 nm fluorescence (AID 1113); settings: higher = more signal;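 note: score merges 667 nm fluorescence intensity with signal-to-noise per printed feature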
[7] = small-molecule microarray binders of probe aShh, primary screen, biochemical, biotinylated probe, 635/667 nm fluorescence (AID 1114); settings: higher = more signal;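 note: probe is biotin-labelled aShh protein from a stem cell growth factor screen; measures binding of labelled protein to compounds printed on the slide; score merges feature fluorescence at 667 nm with signal-to-noise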
[8] = small-molecule microarray binders of probe aNog, primary screen, biochemical, biotinylated probe, 635/667 nm fluorescence (AID 1115); settings: higher = more signal;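 note: probe is biotinylated aNog protein used at 0.15 µg/mL for 1 h at 4 C; z-score combines 667 nm fluorescence of each spot with its signal to noise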
[9] = target: Torsin-1A-interacting protein 1 (Homo sapiens) (UniProt Q5JTV8); assay: LAP1 binders from COS7 cell lysate, primary screen, small-molecule microarray, 635/667 nm fluorescence (AID 1116); settings: COS7-hLAP1 lysate binding, 635 nm fluorescence, higher = more signal
[10] = target: Alpha-bungarotoxin (Bungarus multicinctus) (UniProt P60615); assay: alpha-bungarotoxin binders on microarray, profiling panel, artefact control for SMM control protein annotation, biochemical, small-molecule microarray, Alexa647 label, 635/667 nm fluorescence (AID 1117); settings: alpha-BTX-A647 binding fluorescence, higher = more signal
[11] = target: Albumin (Bos taurus) (UniProt P02769); assay: bovine serum albumin binders on microarray, profiling panel, artefact control for SMM control protein annotation, biochemical, small-molecule microarray, Alexa647 label, 635/667 nm fluorescence (AID 1118); settings: BSA-A647 binding, fluorescence 635 nm, higher = more signal;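 note: score merges 667 nm emission intensity and signal-to-noise per printed compound spot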
[12] = small-molecule microarray binders of probe aXIP, primary screen, biochemical, NeuroSMM set, 635/667 nm fluorescence (AID 1119); settings: higher = more signal, called active from +8 up or from −8 down;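 note: probe is the protein aXip251-270 applied at 1 µg/mL to compound-printed slides; binding of probe to printed compounds measured as 667 nm fluorescence plus signal to noise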
[13] = small-molecule binders of probe aNOTCH3, primary screen, biochemical, small-molecule microarray, 635/667 nm fluorescence (AID 1120); settings: higher = more signal;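 note: probe is a biotin-tagged antibody raised against NOTCH3 rather than NOTCH3 protein; score merges spot fluorescence near 667 nm with spot signal to noise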
[14] = small-molecule binders of probe aNOTCH2, primary screen, biochemical, small-molecule microarray, 635/667 nm fluorescence (AID 1121); settings: higher = more signal;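 note: score merges feature fluorescence read at 667 nm with its signal to noise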
[15] = target: Carbonic anhydrase 2 (Homo sapiens) (UniProt P00918); assay: CAII small-molecule binders, profiling panel, biochemical, small-molecule microarray, Alexa647-labelled CAII (AID 1122); settings: CAII-A647 binding fluorescence, higher = more signal
[16] = COS7 lysate on small-molecule microarray, probe aHis, 635 nm (AID 1123); settings: COS7 cell lysate, fluorescence, higher = more signal;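 note: z-score combines 667nm fluorescence intensity with signal-to-noise per printed compound spot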
[17] = compound binding in COS7 lysate, probe aLAP1, primary screen, cell lysate, small-molecule microarray (AID 1124); settings: probe aLAP1, fluorescence, higher = more signal;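 note: lysate comes from COS7 cells expressing LAP1 and is applied at 0.3 µg/mL; score merges spot fluorescence near 667 nm with signal-to-noise over triplicate slides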
[18] = tested on: Sam68 (KHDRBS1); assay: Sam68 small-molecule binders, primary screen, biochemical, small-molecule microarray, 635 nm fluorescence (AID 1125); settings: small-molecule microarray binding, higher = more signal;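 note: score merges 667 nm channel intensity with signal to noise over triplicate slides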
[19] = tested on: Chordin-like protein 2 (CHRDL2); assay: CHRDL2 small-molecule binders, primary screen, biochemical, small-molecule microarray, 635 nm fluorescence (AID 1126); settings: small-molecule microarray binding, fluorescence 635 nm; higher = more signal;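 note: printed compound slides probed with Chrdl2 protein at 4 µg/mL for 1 h at 4 C; score merges 667 nm emission intensity with signal to noise over three replicate slides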
[20] = target: Concanavalin-A (Canavalia ensiformis) (UniProt P02866); assay: ConA small-molecule binders, primary screen, artefact control for SMM control protein annotation, biochemical, small-molecule microarray, Alexa647 label, 635 nm (AID 1127); settings: ConA-A647 binding fluorescence, higher = more signal;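 note: z combines 667 nm emission intensity with signal-to-noise across three replicate slides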
Concanavalin-A (Canavalia ensiformis), sequence (P02866 whole entry, looked up): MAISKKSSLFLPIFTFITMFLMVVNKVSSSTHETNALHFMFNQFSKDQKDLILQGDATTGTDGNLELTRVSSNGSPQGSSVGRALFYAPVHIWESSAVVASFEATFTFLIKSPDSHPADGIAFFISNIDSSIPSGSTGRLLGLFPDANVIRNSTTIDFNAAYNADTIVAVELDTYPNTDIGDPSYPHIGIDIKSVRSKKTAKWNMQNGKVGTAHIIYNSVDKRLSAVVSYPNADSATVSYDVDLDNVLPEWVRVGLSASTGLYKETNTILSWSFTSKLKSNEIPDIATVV

Torsin-1A-interacting protein 1 (Homo sapiens), sequence (Q5JTV8 whole entry, looked up): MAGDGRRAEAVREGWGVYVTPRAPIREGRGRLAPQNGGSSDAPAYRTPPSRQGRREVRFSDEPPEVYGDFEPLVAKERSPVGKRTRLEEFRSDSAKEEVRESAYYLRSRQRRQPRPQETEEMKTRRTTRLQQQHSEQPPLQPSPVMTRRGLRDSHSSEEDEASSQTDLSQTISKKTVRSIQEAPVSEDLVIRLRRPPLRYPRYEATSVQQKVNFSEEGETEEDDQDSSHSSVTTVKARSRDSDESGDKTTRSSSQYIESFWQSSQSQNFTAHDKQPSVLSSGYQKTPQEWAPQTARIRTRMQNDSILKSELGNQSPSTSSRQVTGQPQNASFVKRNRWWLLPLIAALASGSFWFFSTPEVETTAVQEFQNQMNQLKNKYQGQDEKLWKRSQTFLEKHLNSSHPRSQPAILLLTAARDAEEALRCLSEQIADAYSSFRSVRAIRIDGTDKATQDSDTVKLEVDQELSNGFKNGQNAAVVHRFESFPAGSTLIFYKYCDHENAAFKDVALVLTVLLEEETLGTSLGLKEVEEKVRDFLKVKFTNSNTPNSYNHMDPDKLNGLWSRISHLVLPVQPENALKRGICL
Alpha-bungarotoxin (Bungarus multicinctus), sequence (P60615 whole entry, looked up): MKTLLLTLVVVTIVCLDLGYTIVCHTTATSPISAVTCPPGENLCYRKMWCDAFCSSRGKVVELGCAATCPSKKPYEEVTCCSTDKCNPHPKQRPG
Left-right determination factor 2 (Homo sapiens), sequence (O00292 whole entry, looked up): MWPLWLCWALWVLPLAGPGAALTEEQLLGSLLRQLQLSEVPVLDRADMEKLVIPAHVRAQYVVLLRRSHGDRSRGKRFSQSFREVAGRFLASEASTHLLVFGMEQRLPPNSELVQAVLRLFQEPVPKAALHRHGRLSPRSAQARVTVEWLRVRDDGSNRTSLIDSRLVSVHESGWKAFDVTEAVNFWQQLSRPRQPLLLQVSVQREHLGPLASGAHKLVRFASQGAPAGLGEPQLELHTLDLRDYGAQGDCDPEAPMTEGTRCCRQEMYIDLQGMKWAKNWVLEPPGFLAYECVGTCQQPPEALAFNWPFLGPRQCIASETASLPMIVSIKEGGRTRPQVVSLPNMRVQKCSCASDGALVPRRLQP
Albumin (Bos taurus), sequence (P02769 whole entry, looked up): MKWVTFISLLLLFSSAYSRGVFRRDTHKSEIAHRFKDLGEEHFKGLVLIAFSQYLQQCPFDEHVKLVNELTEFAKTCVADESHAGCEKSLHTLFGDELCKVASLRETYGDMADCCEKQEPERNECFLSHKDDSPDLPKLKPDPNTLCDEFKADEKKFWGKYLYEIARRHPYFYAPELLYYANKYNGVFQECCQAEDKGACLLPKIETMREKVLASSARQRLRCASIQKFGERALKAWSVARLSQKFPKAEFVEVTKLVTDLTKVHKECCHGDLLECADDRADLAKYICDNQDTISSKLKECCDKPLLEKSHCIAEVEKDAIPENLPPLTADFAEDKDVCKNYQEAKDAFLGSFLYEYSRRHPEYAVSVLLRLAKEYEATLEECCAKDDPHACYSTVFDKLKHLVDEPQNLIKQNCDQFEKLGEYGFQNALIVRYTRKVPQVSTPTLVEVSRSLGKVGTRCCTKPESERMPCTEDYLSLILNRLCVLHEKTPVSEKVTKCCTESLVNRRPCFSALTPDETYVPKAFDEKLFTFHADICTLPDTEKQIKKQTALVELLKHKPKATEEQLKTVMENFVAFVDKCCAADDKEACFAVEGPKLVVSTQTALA

Structure (SMILES)	composite z-score [1]	z-score [2]	composite z-score [3]	composite z-score [4]	composite z-score [5]	composite z-score [6]	composite z-score [7]	composite z-score [8]	composite z-score [9]	composite z-score [10]	composite z-score [11]	composite Z-score [12]	composite z-score [13]	composite z-score [14]	composite z-score [15]	composite z-score [16]	composite z-score [17]	composite z-score [18]	composite z-score [19]	composite z-score [20]
O=C(CS)NCCCCCCNC(=O)[C@H]1C[C@H]2C(=O)N3CCC[C@H]3C(=O)N2[C@H]1c1ccc(O)cc1	-0.185	-0.32	-0.0156	0.511	0.425	-0.0236	-0.0011	0.202	1.68	0.927	0.11	0.131 (inactive)	0.298	-0.147	0.389	-0.125	-0.0269	0.557	0.257	0.853
CCCCN1CC=CC23O[C@@H]4/C=C\CCCOC(=O)C4[C@H]2C(=O)N(C(C)CO)[C@@H]3C1=O (stereo not given in full)	-0.779	-0.112	-0.697	-0.573	-0.101	-0.172	-0.17	-0.186	-0.585	-0.0491	0.962	0.727 (inactive)	-0.222	-0.151	0.839	0.296	0.203	-0.296	0.112	-1.23
COc1ccc([Si](C)(C)[C@@H]2[C@@H](CCO)O[C@]3(C(=O)N(Cc4ccc(N5C(=O)c6cccc7cccc5c67)cc4)c4ccccc43)[C@H]2C)cc1	-1.27	-4.81	-0.983	0.424	1.09	-0.154	-0.16	0.094	-0.164	-0.0784	0.308	0.77 (inactive)	-0.252	-0.119	0.382	0.332	0.232	-0.276	-0.161	-0.259
CN1C(=O)C2C(C1=O)C1C=C(c3ccc(CO)cc3)C2C(C2CC2)N1Cc1sc2ccccc2c1Cl (stereo not given)	0.946	-1.58	0.545	2.06	0.398	0.0561	0.079	-0.186	2.06	2.87	0.947	-0.0285 (inactive)	0.248	0.114	0.661	2.59	0.74	1.3	-0.124	1.21
COCCOC(=O)N1C(=O)[C@@]2(c3cc(C#CCC(C(=O)OC)C(=O)OC)ccc31)[C@H](c1ccccc1OCCO)N1[C@H](c3ccccc3)[C@H](c3ccccc3)OC(=O)[C@H]1[C@@H]2C(=O)Nc1nc2ccccc2s1	0.678	-1.11	0.691	1.29	0.522	-0.0134	-0.0146	0.185	1.99	2.06	0.757	0.794 (inactive)	0.261	-0.0048	0.324	1.93	1.47	1.31	0.554	1.12
O=C1O[C@@H](c2ccccc2)[C@@H](c2ccccc2)N2[C@@H](c3ccccc3OCCO)[C@]3(C(=O)Nc4ccc(C#CC5(O)CCCCCC5)cc43)[C@@H](C(=O)NC[C@H](O)c3ccccc3)[C@H]12	1.41	-3.23	-0.24	0.819	0.923	0.0912	0.681	1.86	0.0197	0.728	0.644	1.17 (inactive)	0.638	0.0062	0.244	2.29	0.146	1	-0.134	0.622
CC(C)C(O)C1C=CC2C(=O)N(C)C(=O)C2N1N1CCCCC1 (stereo not given)	0.471	0.279	0.223	0.372	-0.387	-0.0462	0.0723	0.693	0.815	0.502	0.867	0.875 (inactive)	0.143	0.0994	0.773	2.2	0.111	0.832	0.117	0.657
[N-]=[N+]=Nc1ccccc1[C@@H]1OC(c2ccc(OCCCO)cc2)=N[C@]1(CCS(=O)(=O)c1ccccc1)C(=O)O	1.42	0.666	0.459	1.35	0.304	0.383	-0.0146	-0.0345	0.677	1.55	0.829	0.834 (inactive)	0.416	-0.0323	0.683	1.61	-0.252	1.31	0.012	1.15
CCN(CC)c1ccc(N2CC=CC34O[C@@H]5C=CCCOC(=O)C5[C@H]3C(=O)N(CCCO)[C@@H]4C2=O)cc1 (stereo not given in full)	-0.591	0.0997	0.0606	-0.409	-0.977	-0.176	-0.294	-0.288	-0.273	-1.17	-0.87	-0.0662 (inactive)	-0.0387	-0.102	-0.177	-0.291	-0.332	-0.876	-0.218	-2.31
C=C(COC)C(=O)CC[C@H](OC(=O)c1cccnc1)c1ccccc1OCCO	0.862	-3.13	0.53	-0.0382	-0.689	-0.0479	-0.138	0.437	1.08	0.443	0.233	0.708 (inactive)	0.217	-0.0846	0.286	0.765	0.591	1.32	0.906	0.475
C=C(CCCC)C(=O)CC[C@H](OC(=O)c1ccccc1-c1ccccc1C(=O)O)c1ccc(CO)o1	1.42	-0.872	0.645	0.856	-0.771	-0.0458	-0.108	0.238	0.876	1.65	0.734	0.0663 (inactive)	-0.0014	-0.14	0.15	0.455	0.645	1.29	0.82	0.933
C=CCOC(=O)[C@@H]1[C@H]2C(=O)O[C@H](c3ccccc3)[C@H](c3ccccc3)N2[C@H](c2ccc(OCCOC(=O)[C@H]3C[C@H]4C(=O)N[C@@H](CCCC[N+](C)(C)C)C(=O)N4[C@H]3c3cccc(OCCO)c3)cc2)[C@@]12C(=O)Nc1ccc(I)cc12	1.14	-1.29	1.08	0.38	-0.0134	-0.091	-0.153	-0.033	0.896	0.642	-0.707	0.629 (inactive)	-0.0647	-0.142	0.465	0.93	0.341	1.19	1.19	1.1
COCCOC(=O)N1C(=O)[C@@]2(c3cc(C#CCC(C(=O)OC)C(=O)OC)ccc31)[C@H](c1ccc(OCCO)cc1)N1[C@H](c3ccccc3)[C@H](c3ccccc3)OC(=O)[C@H]1[C@@H]2C(=O)NC[C@H](O)c1ccccc1	0.958	-1.71	0.59	1.09	-0.518	-0.17	-0.291	-0.202	0.402	1.18	0.599	-0.33 (inactive)	0.272	-0.132	0.563	2.42	0.41	1.32	0.45	1.01
COCC1=C([C@H](O)CCc2ccccc2)[C@H](CO)[C@@H]2C(=O)N(Cc3ccccc3)C(=O)[C@@H]2C1	-0.0325	-0.711	0.435	-0.519	-0.465	-0.0194	-0.214	-0.139	0.167	0.206	-0.103	0.0653 (inactive)	-0.0456	-0.129	-0.0186	0.0949	-0.102	-0.0322	0.422	0.0998
O=C(N1CCCCC1)[C@]1(CCS(=O)(=O)c2ccccc2)N=C(c2ccc(OCCCO)cc2)O[C@@H]1c1ccccc1	0.876	-3.16	0.101	1.91	1.02	0.055	1.49	0.56	0.917	2.56	0.431	1.77 (inactive)	0.381	0.0161	0.639	2.08	0.165	1.27	-0.457	1.18
